Measured values reported in the supplement of paper PMC10981050.
“And” between values parts separate entries of the source, which are not always exact repeats. Identical values can stand only once. Counter-ions that a name gives are not always drawn.

Legend:
Assay in all cases: cell viability relative to vehicle control; higher = less cytotoxic
Conditions in all cases: 10 µM
K562 = tested on: K562
How it was run: (§1)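 CRISPR-edited mutant clones and isogenic wild-type clones from four leukaemia lines were screened against Selleck bioactive, kinase and epigenetic probe libraries, with identity-inconsistent compounds excluded. Each compound was acoustically dispensed at a single 10 µM dose into 384-well plates holding 2000 cells in 50 µL medium per well. After 48 h the supernatant was removed and CellTiter-Glo luminescence was read. Viability was expressed as percent of the on-plate vehicle control and analysed in Genedata Screener.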

MARIMO = tested on: MARIMO
How it was run: as §1

MOLM14 = tested on: MOLM14
How it was run: as §1

OCI-AML2 = tested on: OCI-AML2
How it was run: as §1

| SMILES | cell viability (K562; SRSF2 genotype: SRSF2 P95H/wt) | cell viability (K562; SRSF2 genotype: SRSF2 wt/wt) | cell viability (MARIMO; SRSF2 genotype: SRSF2 P95H/wt) | cell viability (MARIMO; SRSF2 genotype: SRSF2 wt/wt) | cell viability (MOLM14; SRSF2 genotype: SRSF2 P95H/wt) | cell viability (MOLM14; SRSF2 genotype: SRSF2 wt/wt) | cell viability (OCI-AML2; SRSF2 genotype: P95H/wt) | cell viability (OCI-AML2; SRSF2 genotype: wt/wt) |
| --- | --- | --- | --- | --- | --- | --- | --- | --- |
| O=C(O)c1ccc(-c2ccc(C=C3SC(=S)N(Cc4ccccc4)C3=O)o2)cc1 [Leukadherin-1] | 89.1% and 83.5% | 82.9% | 85.4% | 96.4% | 82.3% | 91.9% | 89% | 112% |
| COc1cccc(-c2cc(=O)c3ccccc3o2)c1N | 95.9% and 95.1% | 95.6% | 69.9% | 61.9% | 99.5% | 109% | 73.1% | 58% |
| COc1cc2ncnc(Sc3nnc(C)s3)c2cc1OC | 52.4% and 59.1% | 73.6% | 42% | 42.1% | 5.68% | 3.57% | 3.76% | 16.7% |
| COc1ccc(S(=O)(=O)Nc2nc(-c3cccc([N+](=O)[O-])c3)cs2)cc1OC | 104% and 99% | 92.7% | 97.4% | 112% | 93.3% | 100% | 95.4% | 108% |
| O=c1c(-c2ccc(O)cc2)coc2cc(O)ccc12 [Daidzein] | 99.3% and 97.8% | 97.8% | 95.4% | 96.9% | 93.4% | 96.7% | 92.9% | 102% |
| CCOC(=O)c1c2c3c(cccc3[nH]c1=O)C(=O)c1ccccc1-2 | 95.8% and 97.2% | 90.7% | 84% | 96.1% | 90.7% | 95.8% | 92.4% | 101% |
| CC1(C)CC[C@]2(C(=O)O)[C@H](O)C[C@]3(C)C(=CC[C@@H]4[C@@]5(C)CC[C@H](O)[C@@](C)(C=O)[C@@H]5CC[C@]43C)[C@@H]2C1 [Quillaic acid] | 96.1% and 95.3% | 82.9% | 95% | 104% | 84.6% | 91.7% | 98.9% | 96.8% |
| CN(CCOc1ccc(CC2SC(=O)NC2=O)cc1)c1ccccn1 (stereo not given) [Rosiglitazone (Avandia)] | 101% and 90.7% | 85% | 89.6% | 101% | 90% | 96.6% | 94% | 101% |
| CN1C(=O)[C@@H](NC(=O)c2n[nH]c(Cc3ccccc3)n2)COc2ccccc21 | 97.3% and 106% | 103% | 103% | 105% | 103% | 106% | 106% | 106% |
| CCOc1cc(N2CCC(O)CC2)ccc1Nc1ncc2c(n1)N(C)c1ccccc1C(=O)N2C | 91% and 89.7% | 88% | 73% | 59.6% | 62.4% | 55.3% | 58.3% | 67.9% |
| O=C(O)C(=O)O [Oxalic acid] | 99% and 94.9% | 90% | 95.8% | 94.5% | 95.2% | 94.3% | 99.2% | 99.6% |
| Nc1nc(N)c2nc(-c3cccc(O)c3)c(-c3cccc(O)c3)nc2n1 | 95% and 105% | 88.6% | 111% | 101% | 108% | 107% | 98.5% | 91.4% |
| Clc1ccc2c(c1)CCc1cccnc1C2=C1CCNCC1 [Desloratadine] | 90.9% and 102% | 93.2% | 80.7% | 83.5% | 88.8% | 94.3% | 94.8% | 81.9% |
| C[C@H](CC(=O)C[C@@H](C)[C@H]1C[C@H](O)[C@@]2(C)C3=C(C(=O)C[C@]12C)[C@@]1(C)CCC(=O)C(C)(C)[C@@H]1C[C@@H]3O)C(=O)O [Ganoderic acid A] | 102% and 109% | 103% | 104% | 104% | 99.5% | 102% | 102% | 111% |
| C=CC(=O)Nc1cccc(Oc2nc(Nc3ccc(N4CCN(C)CC4)cc3)ncc2Cl)c1 | 19.3% and 33.1% | 34.2% | 29.4% | 18.8% | -0.04% | -0.03% | 0.39% | 5.07% |
| OCc1cc(C(O)CNCCCCCCOCCCCc2ccccc2)ccc1O (stereo not given) [Salmeterol] | 77.8% and 87.8% | 88.4% | 67.7% | 68.6% | 62.8% | 74.9% | 55.2% | 60.2% |
| CCN(c1cc(-c2ccc(CN3CCOCC3)cc2)cc(C(=O)NCc2c(C)cc(C)[nH]c2=O)c1C)C1CCOCC1 [Tazemetostat (EPZ-6438)] | 92.9% and 95% | 94.2% | 93.3% | 102% | 89.5% | 93.3% | 105% | 99.6% |
| COc1ccc2cc3[n+](cc2c1OC)CCc1cc2c(cc1-3)OCO2 [Berberine chloride] | 66.5% and 69.6% | 65.3% | 67.2% | 66.7% | 70.4% | 81.3% | 48.9% | 53.8% |
| CC(C)(C)C[C@@H]1N[C@@H](C(=O)N[C@H]2CC[C@H](O)CC2)[C@H](c2cccc(Cl)c2F)[C@]12C(=O)Nc1cc(Cl)ccc12 | 76.2% and 81.8% | 74.8% | 84.9% | 83.6% | 0.31% | 0.33% | 0.34% | 8.97% |
| CC1=C(/C=C/C(C)=C/C=C/C(C)=C\C(=O)O)C(C)(C)CCC1 [Isotretinoin] | 91.5% and 95.7% | 87.2% | 69.3% | 76.9% | 65.4% | 81.5% | 15.7% | 41.8% |

| SMILES | cell viability (K562; SRSF2 genotype: SRSF2 P95H/wt) | cell viability (K562; SRSF2 genotype: SRSF2 wt/wt) | cell viability (MARIMO; SRSF2 genotype: SRSF2 P95H/wt) | cell viability (MARIMO; SRSF2 genotype: SRSF2 wt/wt) | cell viability (MOLM14; SRSF2 genotype: SRSF2 P95H/wt) | cell viability (MOLM14; SRSF2 genotype: SRSF2 wt/wt) | cell viability (OCI-AML2; SRSF2 genotype: P95H/wt) | cell viability (OCI-AML2; SRSF2 genotype: wt/wt) |
| --- | --- | --- | --- | --- | --- | --- | --- | --- |
| Cc1c[nH]c(C=C2C(=O)Nc3ccccc32)c1CCC(=O)O | 91.9% and 93.8% | 91.2% | 95.2% | 92.2% | 32.7% | 28% | 54.2% | 58.1% |
| C=CC(=O)Nc1cccc(Nc2nc(Nc3ccc(Oc4ccnc(C(=O)NC)c4)cc3)ncc2F)c1 | 87.5% and 95.6% | 85.1% | 83.4% | 83.8% | 53.1% | 53.4% | 57.5% | 63.8% |
| CC1=C(CC[C@@H](C)CO[C@@H]2O[C@H](CO)[C@@H](O)[C@H](O)[C@H]2O)O[C@H]2C[C@H]3[C@@H]4CC=C5C[C@@H](O[C@@H]6O[C@H](CO)[C@@H](O[C@@H]7O[C@@H](C)[C@H](O)[C@@H](O)[C@H]7O)[C@H](O)[C@H]6O[C@@H]6O[C@@H](C)[C@H](O)[C@@H](O)[C@H]6O)CC[C@]5(C)[C@H]4CC[C@]3(C)[C@@H]12 [Pseudoprotodioscin] | 107% and 104% | 110% | 99.3% | 104% | 96.2% | 101% | 110% | 105% |
| C#CC1(O)CC[C@H]2[C@@H]3CCC4=CC(=O)CC[C@@H]4[C@H]3CC[C@@]21CC (stereo not given in full) [Norgestrel] | 100% | 97.1% | 95.6% | 103% | 98.2% | 108% | 122% | 114% |
| C=C1CC[C@@H]2[C@](C)(COC(=O)CCC(=O)O)[C@H](OC(=O)CCC(=O)O)CC[C@@]2(C)[C@@H]1/C=C/C1=CCOC1=O [Dehydroandrographolide Succinate Potasium Sa] | 105% and 103% | 105% | 105% | 101% | 99.1% | 105% | 109% | 104% |
| O=C[C@H](O)[C@@H](O)[C@H](O[C@H]1O[C@H](CO)[C@@H](O[C@H]2O[C@H](CO)[C@@H](O[C@H]3O[C@H](CO)[C@@H](O[C@H]4O[C@H](CO)[C@@H](O)[C@H](O)[C@H]4O)[C@H](O)[C@H]3O)[C@H](O)[C@H]2O)[C@H](O)[C@H]1O)[C@H](O)CO [Maltopentaose] | 101% | 103% | 97.8% | 105% | 104% | 106% | 109% | 110% |
| Cc1cc(O)c(C(=O)N[C@@H](C(=O)N[C@@H]2C(=O)N3C(C(=O)O)=C(CSc4nnnn4C)CS[C@H]23)c2ccc(O)cc2)cn1 [Cefpiramide sodium] | 111% and 107% | 104% | 109% | 115% | 107% | 110% | 99.7% | 99.8% |
| CO/N=C(\C(=O)N[C@@H]1C(=O)N2C(C(=O)[O-])=C(C[N+]3(C)CCCC3)CS[C@H]12)c1csc(N)n1 [Cefepime Dihydrochloride Monohydrate] | 101% and 102% | 106% | 96.3% | 109% | 105% | 107% | 104% | 113% |
| CCC1CC(=Cc2cccnc2)C(=O)C(=Cc2cccnc2)C1 (stereo not given) | 21.1% and 19.7% | 17.9% | 0.77% | 0.8% | 0.49% | 0.29% | 0.25% | 0.31% |
| CC(=O)N1CCN(c2ccc(NC(=O)Cc3cnc(-c4ccnc(F)c4)c(C)c3)nc2)CC1 | 88.7% and 84.8% | 82.3% | 85.7% | 97.8% | 80.4% | 86.7% | 91.1% | 94.6% |
| COC1=CC(=O)c2ccccc2C1=O [2-Methoxy-1,4-naphthoquinone] | 3.03% and 1.06% | 18.6% | 46.3% | 48% | 31.2% | 17.5% | 36.9% | 38.8% |
| COc1cc(OC2CCN(C)CC2)ccc1Nc1ncc2c(n1)n(C1CCCC1)c(=O)n2C | 81.2% and 76.4% | 78.1% | 44.7% | 38.6% | 10.8% | 14% | 4.89% | 13.5% |
| Cn1ccnc1S [Methimazole (Tapazole, Northyx)] | 101% and 94.7% | 95.5% | 99.3% | 99.8% | 97.7% | 97.6% | 93.2% | 100% |
| CCOP(=O)(OCC)C(=Cc1cc(C(C)(C)C)c(O)c(C(C)(C)C)c1)P(=O)(OCC)OCC | 77.8% and 87.5% | 84.6% | 90.4% | 93% | 88.8% | 71.6% | 90.9% | 97% |
| COC(=O)N[C@H](C(=O)N1CC2(CC2)C[C@H]1c1nc(-c2ccc3c(c2)C(F)(F)c2cc(-c4ccc5[nH]c([C@@H]6[C@H]7CC[C@H](C7)N6C(=O)[C@@H](NC(=O)OC)C(C)C)nc5c4)ccc2-3)c[nH]1)C(C)C [Ledipasvir (GS5885)] | 84.9% and 87.8% | 84.3% | 86.4% | 90.2% | 73.7% | 84.3% | 87.9% | 91.8% |
| CC(=O)OCC(=O)[C@H]1CC[C@H]2[C@@H]3CCC4=CC(=O)CC[C@]4(C)[C@H]3CC[C@]12C [Deoxycorticosterone acetate] | 91.4% and 91.9% | 98.4% | 89.8% | 99% | 89% | 96.2% | 86.1% | 76.2% |
| O=C1CCN(c2ccccc2)N1 [Phenidone] | 106% and 107% | 103% | 102% | 105% | 100% | 105% | 99.5% | 111% |
| O=C1/C(=C/c2cccs2)CC/C1=C\c1cccs1 | 99.2% and 106% | 110% | 96.2% | 104% | 105% | 99.2% | 109% | 86% |
| Cc1cc(C(N)=O)ccc1-n1c(CCC(=O)O)ccc1-c1ccc(-n2ccnc2)cc1 | 101% and 109% | 108% | 105% | 98% | 105% | 108% | 109% | 124% |
| COc1ccccc1N1CCN(CCN2C(=O)CC3(CCCC3)CC2=O)CC1 [BMY 7378 Dihydrochloride] | 98.9% and 100% | 91.1% | 95.3% | 106% | 99.9% | 95.2% | 89.4% | 105% |
